# The campaign covered roughly 48,000 compounds. About 13,000 (27%) showed an effect of 50% or more. This is one part of the list.
# Test system: Wolbachia pipientis
# Test: Anti-Wolbachia Cell-Based Screen
# Type: functional
# Design: scale not given: in the data most compounds retested in dose-response had high values
# Conditions: 5 µM
row,Structure (SMILES),Percent Effect
1,COCCNC(=O)Nc1ccc(C(=O)N2CCSCC2)cc1C,-68.32%
2,Cc1cc(NC(N)=O)ccc1C(=O)N(C)C,10.57%
3,N#Cc1ccc(F)c(CNC(=O)NCCC(=O)NC2CCCC2)c1,6.795%
4,Cc1nc(C)n(CC2CCCN(CCNC(=O)OC(C)(C)C)C2)n1 (stereo not given),-2.681%
5,O=C(CC1CCCO1)NS(=O)(=O)Cc1cc(-c2ccccc2)no1 (stereo not given),94.25%
6,CC(=O)NCCCC(=O)NC1(c2ccc(Cl)c(Cl)c2)CC1,-4.491%
7,CCC(C)NC(=O)c1nn(C)c(NC(=O)c2ccccc2OC)c1F (stereo not given),131.5%
8,COCc1cn(CC2CCN(Cc3cc(C)[nH]n3)CC2)nn1,114.7%
9,Cc1cnn(C2CN(Cc3nnc(-c4ccccc4Cl)o3)C2)c1,0.6902%
10,Cn1nc(CNC(=O)C2CC2)cc1C1CC1,4.922%
11,CN(C(=O)Cc1coc(-c2cccs2)n1)C1(C#N)CCC1,3.793%
12,CC(C)(C)N1CCCN(C(=O)c2csc(S(N)(=O)=O)c2)CC1,4.518%
13,Cn1cc(CNC(=O)Nc2ccc(S(=O)(=O)C(F)F)cc2)cn1,-23.54%
14,CCS(=O)(=O)CC(=O)Nc1c(C)cnn1Cc1cc(F)ccc1F,-26.81%
15,NC(=O)c1ccc(C(=O)N2CCCC(n3ccnc3)C2)s1 (stereo not given),109.7%
16,c1ccn2cc(CN3CCCC(c4ccn[nH]4)C3)nc2c1 (stereo not given),9.447%
17,CCOCC(=O)NCCc1nc(C)cc(C(F)(F)F)n1,110.5%
18,CCC(CNC(=O)NC1CCN(C)CC1)Oc1ccccc1Cl (stereo not given),5.674%
19,Cc1nn(C)c(C)c1CNCc1cccnc1N1CCOCC1,117.5%
20,O=C(NCc1cc(C2CC2)n(C2CCCC2)n1)C1CC1,118.5%
21,Cc1cc(CNC(=O)NCCOc2ccc(F)c(F)c2)on1,-11.19%
22,Cc1nnc2n1CCN(C(C(=O)NC1CC1)c1ccccc1)C2 (stereo not given),-4.736%
23,Cn1cncc1CN1CCC2(CCCN2c2ncccn2)CC1.O=C(O)C(F)(F)F,7.027%
24,CC(C)[C@H](N)CC(=O)Nc1nc(-c2cnc(N3CCOCC3)nc2)cs1.Cl,116.3%
25,CCN1CCN(c2ccc(F)cc2C(C)NCc2ccncc2)CC1 (stereo not given),0.6189%

row,Structure (SMILES),Percent Effect
1,Cc1ncsc1C(=O)N1CCC(O)(CN2CCc3ccccc3C2)C1 (stereo not given),69.3%
2,CC(C)c1nn(C)c(N2CCOCC2)c1CN[C@H](C)CO,-7.825%
3,c1ccc(-c2ncc(CN3CCCCC3CCn3cccn3)cn2)nc1 (stereo not given),-35.25%
4,CC1(C)[C@H]2CC=C(CN3CCCn4nc(CNS(C)(=O)=O)cc4C3)[C@@H]1C2,-5.008%
5,CN1CCCCC1c1nc(Cc2cccc(F)c2)no1 (stereo not given),-5.711%
6,CCc1cc(N2CCC(N[C@@H]3CS(=O)(=O)C[C@H]3O)CC2)nc(N(C)C)n1,-8.378%
7,CS(=O)(=O)c1cc(Cl)cnc1C1CCN(C(=O)C2CC2)CC1,82.8%
8,CSC(C)C(=O)N(C)C1CCN(c2ccc(Cl)cc2)CC1 (stereo not given),-5.322%
9,CCOc1cc(=O)n2c(c1C(=O)OCc1ccc(C)cc1)CCCC2,83.47%
10,CCc1ccc(CN2CCC(=O)N(CC3CC3)C(C(C)C)C2)nc1 (stereo not given),-6.583%
11,CNC(=O)CN1C(=O)CN(C(=O)COC)CCC(OC)c2ccccc21 (stereo not given),121.9%
12,c1ccc2nc(NCC3(N4CCOCC4)CCSC3)cnc2c1 (stereo not given),-14.05%
13,CCC(=O)N1CCC(c2nnc(Cn3cccn3)n2C2CC2)CC1,6.186%
14,CCNC(=O)CCC(=O)NC(Cc1ccccc1)c1sccc1C (stereo not given),-7.516%
15,Cc1ncc(C)c(N2CCC(Cc3ccc(Cl)cc3)(C(=O)O)CC2)n1,-13.5%
16,CNc1nc(C(=O)N2CCCN(c3ccnc(C)c3)CC2)cs1,103.6%
17,O=C(COc1ccc2c(c1)CCC2)N1CCOCC1c1ncon1 (stereo not given),-4.669%
18,Cn1nccc1-c1ccc2nc(C3CCNCC3)nn2c1,98.45%
19,CC(C)c1cc(C(=O)N(C)C(C)c2nccs2)no1 (stereo not given),-2.417%
20,CC(=O)c1cccc(S(=O)(=O)N2CCC(c3n[nH]c(C)n3)CC2)c1,-14.04%
21,CCc1nccn1C1CCCN(C(=O)c2ccn(-c3ccccc3)n2)C1 (stereo not given),-25.66%
22,CCc1nccn1C1CCCN(C(=O)c2ccc(C(=O)NC)nc2)C1 (stereo not given),-5.671%
23,CC1(C(=O)N2CCN(c3cnccn3)CC2)CNCCO1 (stereo not given),114.6%
24,NC(=O)CCn1ccc(NC(=O)C2(c3ccc(F)cc3)CCC2)n1,-29.44%
25,Cc1cnn(-c2ccc(C(=O)N3CCCC(n4ccnc4C)C3)cc2)c1 (stereo not given),110%

row,Structure (SMILES),Percent Effect
1,CN(C)C(=O)COCc1cncc2c1CCN(Cc1ccccn1)C2.O=C(O)C(F)(F)F.O=C(O)C(F)(F)F,86.2%
2,CCCn1nc(-c2nc(COc3ccccc3)no2)ccc1=O,-3.247%
3,COc1cc(N2CC[C@@H]3O[C@@H](C(=O)NCCN(C)C)C[C@@H]32)ncn1,104.9%
4,NC(=O)CN1CCC(NC(=O)Nc2nccs2)CC1,9.96%
5,CN(C)c1ncc(-c2cc(C(=O)N3CCCC3)n(CC3CC3)c2)cn1,121.7%
6,CCN(Cc1ccncc1)c1cc(C2CCCNC2)nc(C)n1 (stereo not given),103.1%
7,OCCN1CCCCC1C1OCCO1 (stereo not given),89.19%
8,CC(SCCC(=O)NC(N)=O)c1ccccc1F (stereo not given),-10.14%
9,COCCCC1(CO)CCCN(Cc2nccs2)C1 (stereo not given),3.777%
10,CCN1CCC(c2nc3ccc(NC4CCC4)cn3n2)CC1.O=C(O)C(F)(F)F,79.67%
11,O=C(NC[C@H]1OC[C@@H](NCc2ccccc2)[C@@H]1O)Nc1ccc(F)cc1,-15.63%
12,Cc1c(O)oc(-c2ccc(Br)cc2)nc1=O,-7.091%
13,FC(F)(F)CCc1ccnc(N2CCN(Cc3ccccn3)CC2)n1,5.215%
14,Cc1nc(NCc2cccc(F)c2)cc(C2CCNCC2)n1.Cl,92.9%
15,CCN(CC)C(=O)CC[C@@H]1CNC(=O)[C@@H]2C[C@H](NC(=O)C3CC3)CN12,-0.8785%
16,CCc1nc2n(n1)CC(NCc1cc3ccccc3o1)CC2 (stereo not given),-28.44%
17,Cc1ccc(C(=O)N(C)Cc2cc(Br)cs2)cn1,108.4%
18,O=C(NC1(c2nnn(CCO)n2)CCCC1)c1ccccc1,-5.354%
19,O=C(O)C(F)(F)F.O=C1CO[C@@H]2CN(Cc3cccs3)C[C@H]2N1CC1CC1,3.643%
20,CCCS(=O)(=O)N1CCC2(CC(C(=O)NCc3cccnc3)=NO2)C1 (stereo not given),-9.91%
21,CC(C)[C@H](NS(C)(=O)=O)C(=O)NCc1cc(-c2cccc(Cl)c2)nn1C,123.3%
22,CC(C)c1noc(CCCC(=O)NC2CCS(=O)(=O)C2)n1 (stereo not given),7.76%
23,CC(C)n1c(=O)c2sccc2n(CC(=O)Nc2ccccc2)c1=O,126.1%
24,COCCN1CCC(C(=O)N(C)Cc2cccc(Cl)c2)C1 (stereo not given),-62.62%
25,CC(C)COC(=O)N1CCCN(Cc2nnc(C(C)(C)C)o2)CC1,-7.056%

row,Structure (SMILES),Percent Effect
1,Cc1[nH]ccc1C(=O)N1C[C@H]2CC[C@@H]1CN(S(=O)(=O)N(C)C)C2,-3.55%
2,O=C(O)C(F)(F)F.O=C(c1ccncc1)N1CC[C@H]2[C@H]1CCN2S(=O)(=O)C1CC1,-0.5443%
3,Cc1n[nH]c(C2CN(C(=O)c3ccc(=O)n(C)c3)CCO2)n1 (stereo not given),-1.43%
4,CCN(Cc1ccncc1)c1nc(C)nc2oc(C)nc12,-65.89%
5,Cc1nnc(-c2cccc(N3CCC(NC4CCSC4)CC3)c2)s1 (stereo not given),-9.983%
6,N#Cc1ccc(S(=O)(=O)Nc2ccccc2C#N)cn1,-3.183%
7,CCN(CC)[C@@H]1CN(Cc2nccn2C)[C@@H]2CCCO[C@H]12.O=C(O)C(F)(F)F.O=C(O)C(F)(F)F.O=C(O)C(F)(F)F,-9.914%
8,O=C(CCc1ccccc1F)NS(=O)(=O)c1ccc2c(c1)OCCCO2,3.529%
9,O=C1CC[C@@H](C(=O)N2CCc3[nH]nc(COc4cccc(Cl)c4)c3C2)N1,3.497%
10,O=C(Cn1cnc(NC(=O)c2ccccn2)n1)NCc1ccccc1,11.88%
11,CCNC(=O)[C@@H]1C[C@@H](NC(=O)c2ccsc2)CN1CCCSC,107.8%
12,NC(=O)C1CCN(S(=O)(=O)c2cnn(-c3ccccc3)c2)C1 (stereo not given),-1.203%
13,COCc1nc(C(=O)N2CCN(c3nccc(OC)n3)CC2)cs1,-10.67%
14,CCC[C@@H](NC(N)=O)C(=O)N1CCc2c(Cl)cccc2C1,5.459%
15,O=C1CCC2(CCOC2)CN1CCCOc1cccnc1 (stereo not given),36.56%
16,CN(Cc1ccco1)C[C@H]1OC[C@@H]2CCN(Cc3ccccn3)C[C@@H]21.O=C(O)C(F)(F)F.O=C(O)C(F)(F)F.O=C(O)C(F)(F)F,0.7755%
17,Cn1cnc2c1C(COCC1CCOCC1)CN(Cc1ccccn1)C2.O=C(O)C(F)(F)F.O=C(O)C(F)(F)F.O=C(O)C(F)(F)F (stereo not given),-22.25%
18,O=C(NCC1CCOC1)c1ccc(OCC(F)(F)F)nc1 (stereo not given),-6.921%
19,CC(C)C(C)NC(=O)c1cccn1Cc1cccnc1 (stereo not given),-0.09991%
20,Cc1ccc(-n2nnc(C(=O)O)c2C)c(C)c1,89.24%
21,CCOCC1CN(C(=O)c2cccn2C)Cc2cnn(CC3CC3)c21.O=C(O)C(F)(F)F (stereo not given),-14.68%
22,CC(C)c1n[nH]c(C(=O)Nc2ccnn2C(C)C)c1Br,-14.02%
23,Cc1nc2c(c(NCC(c3ccccc3C)N(C)C)n1)CCNC2 (stereo not given),96.84%
24,CN(C)C(=O)CS(=O)(=O)Cc1ccn(-c2cccc(F)c2)n1,3.991%
25,O=C1CC(c2ccc(C(=O)O)cc2)c2ncn(-c3ccc(F)cc3)c2N1 (stereo not given),-3.148%
